Source: PubChem (National Center for Advancing Translational Sciences (NCATS))
HPGD inh = blocks human HPGD enzyme activity. purified HPGD, NADH fluorescence kinetic, PGE2 substrate. AID 894. Potency, µM, inactives show at the top dose activity change, negative = inhibition, hits mostly inhibitors. P15428. hit rate 4.3% among 150,000; active = well fitted inhibition curve with a large enough effect, not every such curve was filed as active; inconclusive = small, poorly fitted or top-dose-only effect, or another doubt; inactive = no such curve, though single readings can be large or run the other way; also: potency is read from the fitted curve at half-maximal effect; % is scaled to controls: 0 for no effect and ±100 for the full control effect
Target sequence (P15428 whole entry, looked up): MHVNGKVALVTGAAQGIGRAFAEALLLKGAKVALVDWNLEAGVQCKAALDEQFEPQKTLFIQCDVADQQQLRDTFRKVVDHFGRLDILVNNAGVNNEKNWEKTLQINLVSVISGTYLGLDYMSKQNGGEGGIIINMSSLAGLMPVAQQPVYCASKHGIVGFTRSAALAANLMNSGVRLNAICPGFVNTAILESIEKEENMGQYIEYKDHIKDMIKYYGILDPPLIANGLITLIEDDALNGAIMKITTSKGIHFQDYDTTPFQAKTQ
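20 nM HPGD preincubated 15 min at room temperature with compound in 50 mM Tris-HCl pH 8, 0.01% Tween 20. Started with 1 mM NAD+ and 30 uM prostaglandin E2; NADH fluorescence (360/450 nm) read 5 times over 30-s intervals, last minus first.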
IMPase cell inh = IMPase inhibition in cells | P97697 | CHO-M1 cells, IP1 accumulation, HTRF TR-FRET ratio | inhibition (IP1 accumulation), % at 46.1 µM | 120,000 tested, under 10 active | AID 901; active = well fitted curve in the direction sought with a large enough effect in the signal ratio, not every such curve was filed as active; inconclusive = small, poorly fitted or top-dose-only effect, or a change in a side signal; inactive = no such curve, though single readings can be large or run the other way; the % refers to the signal ratio;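 also: cells stimulated with carbachol in lithium chloride buffer; plate controls were DMSO basal wells for no effect and reference inhibitor wells for full effect; higher means more IMPase inhibition seen as more IP1 and lower FRET ratio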
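Measured: the HTRF emission ratio (665/620 nm) plus the 620 nm donor channel, each fitted to the Hill equation to give AC50. Cells were CHO-M1 given compounds up to 46 uM and a 30 min carbachol stimulation at 37C.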
ALDH1A1 block = inhibitors of human aldehyde dehydrogenase 1A1 | P00352 | Purified ALDH1A1, NADH fluorescence, propionaldehyde substrate | Potency, µM (doses to about 75.3 µM), for the others: top-dose activity, negative = inhibition, most hits filed as inhibitors | hit rate 7.3% among 220,000 | AID 1030; active = well fitted inhibition curve with a large enough effect, not every such curve was filed as active; inconclusive = small, poorly fitted or top-dose-only effect, or another doubt; inactive = no such curve, though single readings can be large or run the other way;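 also: potency is read from the fitted curve at half-maximal effect; plate controls were no enzyme wells and a reference inhibitor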
Target sequence (P00352 whole entry, looked up): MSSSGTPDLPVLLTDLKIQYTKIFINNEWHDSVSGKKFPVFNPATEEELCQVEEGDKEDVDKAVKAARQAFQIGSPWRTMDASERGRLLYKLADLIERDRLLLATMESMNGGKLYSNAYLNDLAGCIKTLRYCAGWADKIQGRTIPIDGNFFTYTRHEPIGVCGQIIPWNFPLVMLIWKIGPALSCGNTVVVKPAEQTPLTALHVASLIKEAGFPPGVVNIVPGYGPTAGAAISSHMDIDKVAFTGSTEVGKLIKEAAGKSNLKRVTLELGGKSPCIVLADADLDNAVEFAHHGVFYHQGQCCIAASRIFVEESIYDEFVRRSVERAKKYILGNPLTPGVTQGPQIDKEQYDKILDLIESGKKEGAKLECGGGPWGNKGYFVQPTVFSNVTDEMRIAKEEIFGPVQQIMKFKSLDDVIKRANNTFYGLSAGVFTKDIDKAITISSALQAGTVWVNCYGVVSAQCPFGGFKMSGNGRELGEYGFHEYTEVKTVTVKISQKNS
IMPase Li cell = IMPase inhibition in cells with lithium potentiation; hit rate 0.35% among 210,000; Potency, µM (titrated, usually from 59.4 µM), for inactives: at the highest dose activity, negative = IMPase inhibition, actives largely listed as inhibitors; CHO-M1 cells, IP1 TR-FRET (IP-One), carbachol + lithium; AID 1457;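 also: IP1 builds up when IMPase is blocked and the TR-FRET signal falls; potency is read from the fitted curve at half-maximal effect; plate controls were basal vehicle for no effect and high inhibitor control for full effect; nearly all actives have a fitted effect of over 50% in size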
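CHO cells stably expressing M1 receptor (2000/well) were cultured 16–30 h, then exposed to compounds with a small lithium addition for 30 min at 37C. IP1 was measured by TR-FRET competition; AC50 from Hill fits.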
HTT aggregate = mutant huntingtin aggregation inhibition; PC12 HttQ103-GFP aggregates, Acumen cytometry, 40 h; Potency, µM (titrated, usually from 46.1 µM), for inactives: at the top dose activity change, negative = inhibition, usual class: inhibitors; hit rate 1.1% among 220,000; also: potency is read from the fitted curve at half-maximal effect; % is scaled to controls: 0 for no effect and ±100 for the full control effect; nearly all actives have a fitted effect of over 60% in size
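Aggregates are detected as GFP objects 1–25 µm with signal 6 STDEV over background in lysates of induced PC12 cells. These carry Huntingtin exon 1 with 103 glutamines fused to GFP under an ecdysone promoter; compounds titrated.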
HTT ATP protect = Huntington cell model cytoprotection by ATP luminescence | PC12 HTT-Q103 induced, cytoprotection, ATP luminescence, 40 h | Potency, µM (doses to about 56.4 µM), for the others: cytoprotection (ATP increase), usual class: activators | hit rate 0.14% among 230,000 | AID 1471; also: potency is read from the fitted curve at half-maximal effect; % of control where 0% means no effect; nearly all actives have a fitted effect of over 45% in size
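Compounds added alongside 100 nM tebufenozide, which induces toxic Q103 huntingtin exon 1-GFP in stable PC12 cells; surviving cells quantified by luminescent ATP measurement. Medium: phenol red-free DMEM, 5% equine and 5% calf serum.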
Numbers without * were called inactive; [ ] = dose if it differs, or a comment. This is a sample that favours compounds with a hit; in the whole collection about 9.4% have one here. Unless noted, calls follow the shape of the dose curve; as a rule, active = well fitted curve in the direction sought with a large enough effect; inconclusive = small, poorly fitted or top-dose-only effect, or another doubt; inactive = no such curve, though single readings can be large; an effect the other way counts as inactive or inconclusive.

What do the screens show for `O=C(/C=C/c1ccco1)N1CCN(S(=O)(=O)/C=C/c2ccccc2)CC1`?
ALDH1A1 block: 7.9µM*; IMPase Li cell: 4%; HTT aggregate: 14%; HTT ATP protect: -26%

How did CCOc1ccc(NC(=O)C2CCN(C(=O)NCc3ccccc3)CC2)cc1 do in these assays?
HPGD inh: -7%; IMPase cell inh: 6; ALDH1A1 block: 10%; IMPase Li cell: -7%[38.3 µM]; HTT aggregate: -2%; HTT ATP protect: -1%

What do the screens show for `O=C(CSCc1cccc(Cl)c1)NCc1ccc2c(c1)OCO2`?
HPGD inh: 13µM*; IMPase cell inh: -1; ALDH1A1 block: inconclusive; IMPase Li cell: 3%[38.3 µM]; HTT aggregate: 2%; HTT ATP protect: 20%

What do the screens show for `N#CC1=C2SCN(c3ccccc3)CN2C(=O)CC1c1cccs1` (stereo not drawn)?
HPGD inh: 7.1µM*; IMPase cell inh: -14; ALDH1A1 block: 3.2µM*; IMPase Li cell: 28µM*; HTT aggregate: 13%; HTT ATP protect: -7%

Results for CCNc1ccc(Br)cc(C(=O)/C=C/c2ccc(Cl)cc2)c1=O ?
HPGD inh: inconclusive; ALDH1A1 block: 25µM*; IMPase Li cell: -1%; HTT aggregate: 26%

How did COc1ccc(CCNC(=O)C(=O)NCc2ccc(C(C)C)cc2)cc1OC do in these assays?
HPGD inh: -19%; IMPase cell inh: 3; ALDH1A1 block: 0.79µM*; IMPase Li cell: 6%[38.3 µM]; HTT aggregate: 14%; HTT ATP protect: 0%

How did Cc1c(C(=O)NCc2cccs2)oc2ccccc12 do in these assays?
HPGD inh: -28%; IMPase cell inh: 5; ALDH1A1 block: 2%; IMPase Li cell: 13%[38.3 µM]; HTT aggregate: -15%; HTT ATP protect: 3%[0.074 µM]

What do the screens show for `COc1ccc(-c2cc(C(F)(F)F)n3nc(C(=O)Nc4cccc(Cl)c4Cl)cc3n2)cc1OC`?
IMPase cell inh: -7

Results for Cc1cccc(NC(=O)/C(C#N)=C/c2ccco2)c1 ?
IMPase cell inh: -2

Results for COc1ccc(CCNC(=O)c2cc(C(C)C)on2)cc1OC ?
HPGD inh: -6%; IMPase cell inh: 4; ALDH1A1 block: -1%; IMPase Li cell: 21%[38.3 µM]; HTT aggregate: -7%; HTT ATP protect: -2%

Results for CCOc1ccccc1-n1c(SCC(N)=O)nnc1-c1ccco1 ?
HPGD inh: -14%; IMPase cell inh: -8; ALDH1A1 block: 25µM*; IMPase Li cell: 20%[38.3 µM]; HTT aggregate: -11%; HTT ATP protect: 16%[10 µM]

Results for Cc1ccc(C)c(NC(=O)c2ccccc2NS(=O)(=O)c2cc([N+](=O)[O-])ccc2C)c1 ?
HPGD inh: -3%; ALDH1A1 block: 13%; IMPase Li cell: 5%; HTT aggregate: 2.8µM*; HTT ATP protect: -52%[10 µM]

What do the screens show for `COc1ccc(-c2cc(C(=O)Oc3ccc(Br)cc3)c3ccccc3n2)cc1`?
IMPase cell inh: 1

How did O=C(c1cnn(C(=O)c2ccc(O)cc2)c1)c1ccccc1O do in these assays?
ALDH1A1 block: inconclusive; IMPase Li cell: 1%; HTT aggregate: -3%

What do the screens show for `CN(Cc1ccco1)c1nc(-c2ccoc2)nc2ccccc12`?
ALDH1A1 block: inconclusive; IMPase Li cell: 20%; HTT ATP protect: -32%

How did O[C@H](CN1CCN(c2cccc(Cl)c2)CC1)C(c1ccccc1)c1ccccc1 do in these assays?
HPGD inh: -9%; IMPase cell inh: 6; ALDH1A1 block: -10%; IMPase Li cell: 22%; HTT ATP protect: -3%

How did S=C(Nc1ccc2cn[nH]c2c1)Nc1ccc(Cl)cc1Cl do in these assays?
ALDH1A1 block: 13µM*; IMPase Li cell: 2%; HTT aggregate: 4%; HTT ATP protect: -2%

Results for CCOCCCn1c(=N)c(C(=O)NC(C)c2ccccc2)cc2c(=O)n3cccc(C)c3nc21 (stereo not drawn) ?
IMPase cell inh: -2

What do the screens show for `COc1ccc(CN2CCN(C(=O)c3ccco3)CC2)cc1OCc1ccccc1`?
HPGD inh: -4%; IMPase cell inh: inconclusive; ALDH1A1 block: -14%; IMPase Li cell: -1%[38.3 µM]; HTT aggregate: -20%; HTT ATP protect: -3%

Results for Cc1c(Cc2ccccc2)c(=O)oc2cc(OC(=O)c3ccccc3)ccc12 ?
HPGD inh: -14%; IMPase cell inh: 6; ALDH1A1 block: inconclusive; IMPase Li cell: 11%[38.3 µM]; HTT aggregate: -31%; HTT ATP protect: -4%[10 µM]

What do the screens show for `O=C(NCc1ccc2c(c1)OCO2)c1cccc(Cl)c1`?
HPGD inh: 3.5µM*; IMPase cell inh: 2; ALDH1A1 block: -5%; IMPase Li cell: 6%[38.3 µM]; HTT aggregate: -7%[9.22 µM]; HTT ATP protect: -8%[10 µM]

What do the screens show for `Cc1ccc2c(c1)nnn2C1CCN(C(=O)C23CC4CC(CC(C4)C2)C3)CC1`?
HPGD inh: 5%; IMPase cell inh: 11; ALDH1A1 block: 18µM*; IMPase Li cell: 20%; HTT aggregate: -26%; HTT ATP protect: inconclusive

Results for Cc1ccc(S(=O)(=O)N(C)C)cc1NC(=O)c1cc(C(C)(C)C)nn1Cc1ccccc1 ?
ALDH1A1 block: 4.5µM*; HTT aggregate: 8%[9.22 µM]; HTT ATP protect: -19%[10 µM]

Results for Cn1c(=O)c(-c2ccccc2)nc2cnc(Oc3ccccc3)nc21 ?
HPGD inh: -18%; ALDH1A1 block: inconclusive; IMPase Li cell: -4%; HTT ATP protect: -33%

How did COc1ccccc1-c1cc(C(=O)NCc2ccco2)no1 do in these assays?
HPGD inh: 20µM*; IMPase cell inh: -5; ALDH1A1 block: -14%; IMPase Li cell: -21%[38.3 µM]; HTT aggregate: -21%; HTT ATP protect: -17%

How did CCCCn1c(SCC(=O)NCc2ccco2)nnc1-c1ccoc1C do in these assays?
HPGD inh: -8%; IMPase cell inh: 4; ALDH1A1 block: -12%; IMPase Li cell: 7%[38.3 µM]; HTT aggregate: 2%; HTT ATP protect: -12%

What do the screens show for `O=C(CNC(=S)NC(=O)c1ccccc1Br)c1ccccc1`?
ALDH1A1 block: 18µM*; IMPase Li cell: -17%; HTT aggregate: inconclusive; HTT ATP protect: -29%

How did COc1cc2c(=O)n(Cc3ccco3)c(=O)n(CC(=O)c3ccc(Br)cc3)c2cc1OC do in these assays?
HPGD inh: -3%; IMPase cell inh: -2; ALDH1A1 block: 0.4µM*; IMPase Li cell: inconclusive; HTT aggregate: 13%; HTT ATP protect: -8%[10 µM]

Results for CCN1CCCc2cc(CN(CCN3CCOCC3)C(=S)Nc3cc(F)cc(F)c3)ccc21 ?
ALDH1A1 block: inconclusive; IMPase Li cell: 7%; HTT aggregate: 11%; HTT ATP protect: -16%

Results for CCOC(=O)C1CCN(C(=O)CSc2ccc(Br)cc2)CC1 ?
ALDH1A1 block: 32µM*; IMPase Li cell: 2%; HTT aggregate: 7%[9.22 µM]; HTT ATP protect: -32%
